Source: PubChem BioAssay (EPA / NIEHS)
Calls of active or inactive are those of the source. Rule for the calls: active = hit-call score of the fitted dose curve at least 0.9, where 1 is the maximum; inactive = score below 0.9.

Experiment: CCTE_Shafer_MEA_acute_burst_duration_mean: CCTE's Neural Acute Assay for Mean Burst Duration, Shafer Lab (AID 2284014)
Procedure: CCTE_Shafer_MEA_acute assay is conducted using Axion Biosystems 48 well microelectrode array (MEA) plates and Maestro recording system. Each well of the MEA plate contains a grid of 16 microelectrodes embedded in the culture surface. Electrically active cells, such as neurons, can be cultured over the electrodes, and electrical activity in these cells can be recorded extracellularly. The spontaneous firing of neurons is captured from each electrode on a microsecond timescale providing both temporally and spatially precise data. […] The CCTE_Shafer_MEA_acute assay uses primary cultures of rat cortical neurons. As these cultures mature over time, neural networks develop functional activity and form cohesive networks in which electrical activity can be highly coordinated. Baseline 40-minute recordings are made on days post-plating 13 or 15, followed by a secondary 40-minute recording after chemical exposure.CCTE_Shafer_MEA_acute_burst_duration_mean is a component of the CCTE_Shafer_MEA_acute assay. It measures the average time from the first spike (action potential firing) to the last spike in a single-electrode burst (temporally-clustered group of spikes) during a recording in a microelectrode array (MEA) using Axion Biosystems Maestro 768 channel amplifier with the AxIS adaptive spike detector. The recordings before and after chemical treatment are used to calculate a percent change in the mean burst duration in each well.Data from the assay component CCTE_Shafer_MEA_acute_burst_duration_mean was analyzed into 1 assay endpoint. This assay endpoint, CCTE_Shafer_MEA_acute_burst_duration_mean, was analyzed in the negative analysis fitting direction relative to DMSO as the negative control and baseline of activity. Using a type of functional reporter, gain or loss-of-signal activity can be used to understand electrical activity.
Spontaneous activity in the cortical cultures was recorded using an Axion Biosystems Maestro 768 channel amplifier and Axion Integrated Studios (AxIS) v1.8 (or later) software. The amplifier recorded from all channels simultaneously (gain = 1200 x; sampling rate = 12.5 kHz/channel): raw signals were filtered with a Butterworth band-pass filter (300-5000 Hz), which filters out slower local field potentials leaving only fast potentials, i.e., "spikes", arising from extracellular currents associated with action potentials (Pine 2006; Wheeler and Nam 2011). On-line spike detection of filtered signals was conducted with the AxIS adaptive spike detector, using a threshold of 8x the root mean squared (rms) noise on each channel. Any electrodes with rms noise levels greater than 5 uV were grounded (e.g., no data were recorded). Once grounded, an electrode was grounded for the duration of the experiment. All recordings were conducted at 37 C. Wells were deemed usable if on the day of the exposure >/= 10 electrodes were active (defined as >/= 5 spikes/min). On DIV 13 or 15, a minimum of three wells from one cortical culture preparation were treated with each compound (0.03-40 uM). Prior to recording baseline activity, each mwMEA plate was placed in the Maestro at 37 C and allowed to sit for 20 min while firing rates stabilized. Baseline activity (40 min) was recorded before the addition of each compound. An additional 40 min of spontaneous activity was recorded in the presence of each compound. Changes in network parameters relative to baseline were assessed following compound treatment.

Structure (SMILES) | outcome | AC50
C1CN(CCOCCN2CCOCC2)CCO1 | inactive | –
COc1cc(CNC(=O)CCCC/C=C/C(C)C)ccc1O | inactive | –
CN(C)CCC(c1ccc(Cl)cc1)c1ccccn1 (stereo unspecified) | inactive | –
CCC[Si](OC(C)=O)(OC(C)=O)OC(C)=O | inactive | –
CN(C)Cc1cc(C(C)(C)C)c(O)c(C(C)(C)C)c1 | inactive | –
CC(C)C1OCCN1CCOC(=O)NCCCCCCNC(=O)OCCN1CCOC1C(C)C (stereo unspecified) | inactive | –
CC1(C)S[C@@H]2[C@H](NC(=O)[C@H](N)c3ccc(O)cc3)C(=O)N2[C@H]1C(=O)O | inactive | –
CC1(C)S[C@@H]2[C@H](NC(=O)[C@H](N)c3ccccc3)C(=O)N2[C@H]1C(=O)O | inactive | –
NC(N)=Nc1nc(CSCCC(N)=NS(N)(=O)=O)cs1 | inactive | –
O=[N+]([O-])c1cc(S(=O)(=O)Nc2ccccc2)ccc1Nc1ccccc1 | inactive | –
COc1ccccc1Oc1c(NS(=O)(=O)c2ccc(C(C)(C)C)cc2)nc(-c2ncccn2)nc1OCCO | inactive | –
COc1ccc(C(=O)c2ccccc2O)c(O)c1 | inactive | –
CC[N+](CC)(CC(=O)Nc1c(C)cccc1C)Cc1ccccc1 (tested in a mixture with another compound) | inactive | –
CN(C)C(=O)C(CCN1CCC(O)(c2ccc(Cl)cc2)CC1)(c1ccccc1)c1ccccc1 | – | 147 nM (active)
Cc1c(C(N)=O)cc([N+](=O)[O-])cc1[N+](=O)[O-] | inactive | –
CNCCC(Oc1ccc(C(F)(F)F)cc1)c1ccccc1 (stereo unspecified) | inactive | –
